Source: the supplement of paper PMC3842684

How the values were obtained:
[1] = test system: P. falciparum NF54-pfs16-GFP early (I-III) stage gametocytes; assay: relative % inhibition of viable gametocyte number; higher = more gametocytocidal; conditions: stage: early (I-III) gametocyte, incubation 72 h
Outline: (§1)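 Relative inhibition was normalised to in-plate vehicle and positive-control wells, with viable gametocytes defined on confocal images as elongated GFP objects whose MitoTracker Red signal exceeded a cut-off. NF54 pfs16-GFP gametocytes, magnet-isolated at early (I/IIa, day 2) or late (day 8) stage, were plated at 10% parasitaemia, 0.1% haematocrit with compound at 5 or 0.5 µM. Plates were incubated 72 h at 37°C, 5% CO2, 5% O2, then stained overnight.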

[2] = test system: P. falciparum NF54-pfs16-GFP late (IV-V) stage gametocytes; assay: as above; conditions: stage: late (IV-V) gametocyte, incubation 72 h
Outline: as §1

SMILES | relative % inhibition ([1]; 0.5 µM) [%] | relative % inhibition ([1]; 5 µM) [%] | relative % inhibition ([2]; 0.5 µM) [%] | relative % inhibition ([2]; 5 µM) [%]
COc1cc(-c2nc(-c3ccccc3)c(-c3ccccc3)[nH]2)cc(OC)c1O | 15.2 | 29.3 | -17 | 2.98
O=[N+]([O-])c1ccc(C=NNc2nc3ccccc3[nH]2)cc1 | 26.8 | 59.1 | -1.37 | -1.1
COc1ccc2sc(N(Cc3cccnc3)C(=O)c3ccc(C#N)cc3)nc2c1 | 9.23 | 7.65 | -14.5 | 8.48
Oc1ccc2ccccc2c1CNc1nc2ccccc2[nH]1 | 11 | 66.5 | 6.29 | 12
CCCCc1c(CCC)c(=N)c2ccccc2n1C | 16.2 | -5.38 | 18.3 | -17.8
CCOc1c(Br)cc(C2C(C(=O)OC)=CN(C)C=C2C(=O)OC)cc1OC | 17.4 | 88.4 | -1.2 | 68.1
OC(CNC1CCCCC1)Cn1c2ccc(I)cc2c2cc(I)ccc21 (configuration not stated) | 60.7 | 95.2 | 84.7 | 98.5
COc1ccc2nc(C)cc(Nc3ccccc3O)c2c1 | 6.33 | 20.9 | -7.14 | 18.4
Oc1c2c(nc3cc(-c4ccccc4)nn13)CCCC2 | 3.76 | -0.467 | -4.66 | 57.1
CCCCCCc1cc2cc(-c3csc(C=Cc4ccccc4)n3)c(=O)oc2cc1O | 18.9 | 101 | 31.2 | 104
OC(CNC1CCCCC1)Cn1c2ccccc2c2ccccc21 (configuration not stated) | 14.8 | 66 | 49.9 | 104
COC(=O)c1ccc(Cl)c2c1C1C=CCC1C(c1cccc3ccccc13)N2 (configuration not stated) | -9.28 | 8.02 | -9.69 | 35.3
CCOC(=O)c1ccc2nc(-c3ccccc3)cc(O)c2c1 | 2.53 | 2.35 | 50.6 | 102
